Results on 15 compounds are retold here after PubChem BioAssay.

Calls of active or inactive are those of the source.

The nature of assay [1]: compound effects on lung adenocarcinoma cell viability – A549, calcein-AM fluorescence, 48 h, basal, profiling panel (AID 1162). Particulars: higher = more signal.
Assay [2] can be described thus: compound effects on differentiated 3T3-L1 adipocyte viability – cell-based, 3T3-L1 adipocytes, calcein-AM fluorescence, 48 h, basal, profiling panel (AID 1163). The settings on record: 3T3-L1 adipocytes viability, higher = more signal.
Assay [3] can be described thus: compound effects on hepatocellular carcinoma cell viability – HepG2, calcein-AM fluorescence, 48 h, basal, profiling panel (AID 1164). Particulars: higher = more signal.
The nature of assay [4]: compound effects on multiple myeloma cell viability – MM1S, calcein-AM fluorescence, 48 h, basal, profiling panel (AID 1165).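 Further: viability of MM1S multiple myeloma cells under basal unstimulated conditions.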 The settings on record: higher = more signal.
Assay [5] can be described thus: calcein-AM signal in unstimulated myeloma cells – cell-based, calcein-AM fluorescence, 48 h, PK04 Diversity Set, profiling panel (AID 1166).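 Further: cells grown under basal conditions without added stimulus.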 The settings on record: RPMI8226 myeloma viability, higher = more signal.
The nature of assay [6]: JC-1 mitochondrial signal, unstimulated HepG2 cells – cell-based, JC-1 fluorescence, 24 h, 100 nL compound, profiling panel (AID 1167). The settings on record: HepG2 mitochondrial potential, higher = more signal.
Assay [7] is described as follows: JC-1 mitochondrial signal, unstimulated adipocytes – cell-based, JC-1 fluorescence, 3T3-L1 adipocytes, 24 h, 100 nL compound, profiling panel (AID 1168). The settings on record: JC-1 mitochondrial fluorescence, higher = more signal, called active from +8 up or from −8 down.
A short description of assay [8]: JC-1 mitochondrial signal, unstimulated myeloma cells – cell-based, JC-1 fluorescence, RPMI8226, 24 h, 100 nL compound, profiling panel (AID 1169). Particulars: JC-1 mitochondrial potential fluorescence, higher = more signal.
Assay [9] is described as follows: JC-1 mitochondrial signal, unstimulated MM1S myeloma – cell-based, JC-1 fluorescence, 24 h, 100 nL compound, profiling panel (AID 1170). Particulars: MM1S mitochondrial potential, higher = more signal.
A short description of assay [10]: resazurin metabolic signal in A549 cells – cell-based, resazurin fluorescence, 24 h, PK04 Diversity Set, profiling panel (AID 1171). Particulars: A549 viability, higher = more signal, called active from +8 up or from −8 down. In general terms: Resazurin is reduced to fluorescent resorufin, in cell work by metabolically active cells.
Further: test concentration not given here.

In the case of `CCN(CC)c1ccc(N2CC=CC34O[C@@H]5/C=C\CCC(C)OC(=O)C5[C@H]3C(=O)N(CCCO)[C@@H]4C2=O)cc1` (stereo not given in full), the z-score in assay [1] is 0.28; in assay [2], 0.782; in [3], 0.109; in assay [4], 1.09; in assay [5], 0.264; in assay [6] it was -0.356. Besides, the z-score in assay [7] was 0.0214 (inactive); in [8], -0.245; in [9], 1.18; in assay [10] it was -0.38 (inactive).
`NC(=O)NCC#Cc1ccc2c(c1)[C@]1(C(=O)N2)[C@H](c2ccc(O)cc2)N2[C@H](c3ccccc3)[C@H](c3ccccc3)OC(=O)[C@H]2[C@@H]1C(=O)N1CCCCCCC1`: the z-score in assay [1] is 1.21; in assay [2] it was 0.139; in assay [3], 1.23; in [4] it was 0.561; in assay [5] it was 0.597; in assay [6] it was -1.08. Also, the z-score in assay [7] was 1.04 (inactive); in assay [8], -0.578; in assay [9], -0.413; in assay [10] it was -0.118 (inactive).
Turning to `CC(CCC(=O)OC[C@H]1O[C@H](C#Cc2ccccc2)C=C[C@@H]1Oc1ccc(C)cc1)=NOC[C@@H](O)[C@H]1O[C@@H]2OC(C)(C)O[C@@H]2[C@H]1O`, the z-score is 0.0105 in [1]; -0.0958 in assay [2]; 0.0263 in assay [3]; -0.567 in [4]; -1.53 in assay [5]; -0.791 in assay [6]. Also, the z-score in assay [7] was -0.649 (inactive); in assay [8] it was -0.0641; in [9], -1.26; in assay [10], -0.042 (inactive).
In the case of `CCOC(=O)[C@H](Cc1ccccc1)NC(=O)CCC1CC(OC(=O)NCc2ccc3c(c2)OCO3)CC2(CCCC(COC(=O)NCC3CCCCC3)O2)O1` (stereo not given in full), the z-score in [1] was 0.0417; in assay [2] it was -0.0963; in assay [3] it was -0.264; in assay [4], -2.06; in assay [5], -2.09; in assay [6], 1.84. For the same compound, the z-score in assay [7] was -0.0648 (inactive); in assay [8], -0.00903; in assay [9], -0.306; in assay [10], 1.02 (inactive).
Turning to `CC(=O)OC[C@H]1O[C@H](CC=NOC[C@@H](C)[C@H](OCc2ccccc2)C(C)C)C=C[C@@H]1OC(C)=O`, the z-score in assay [1] is -0.878; in [2] it was -0.612; in assay [3], -1.02; in assay [4], -0.886; in assay [5], 0.128; in assay [6], -0.713. The z-score is -1.71 (inactive) in [7], 1.17 in assay [8], -0.482 in assay [9] and 0.286 (inactive) in assay [10].
Consider `c1ccc(C2NCCc3c2[nH]c2ccccc32)cc1` (stereo not given), for which the z-score is -0.479 in assay [1]; 0.381 in assay [2]; -0.704 in [3]; -0.402 in assay [4]; -0.742 in [5]; -2.18 in assay [6]. The z-score in [7] was -0.424 (inactive); in assay [8] it was 0.0801; in [9] it was 0.299; in assay [10], 0.272 (inactive).
`CC(C)(C)N1C(=O)[C@H]2[C@H]3[C@H](O)[C@H](O)CC(=NOCc4ccccc4)[C@@H]3CC[C@H]2C1=O`: the z-score in [1] is 0.366; in [2] it was 0.218; in assay [3], 0.586; in [4], -0.0096; in assay [5], 0.519; in assay [6], 0.858. Besides, the z-score was -0.249 (inactive) in [7], 0.701 in [8], -1.01 in assay [9] and -1.58 (inactive) in assay [10].
Take `CCOC(=O)NN=C1C[C@@H](O)[C@@H](O)[C@@H]2[C@@H]3C(=O)N(C4CCCCC4)C(=O)[C@@H]3CC[C@H]12`: the z-score in assay [1] is -0.392; in [2], 1.04; in [3], 0.31; in assay [4], -0.796; in [5] it was -1.06; in [6], -0.0619. Besides, the z-score was -1.05 (inactive) in assay [7], -0.527 in assay [8], 0.51 in assay [9] and -1.23 (inactive) in [10].
Turning to `C[C@@H](c1ccccc1)N1C(=O)[C@H]2[C@H]3[C@H](O)[C@H](O)CC(=NOC[C@@H](O)COCc4ccco4)[C@@H]3CC[C@H]2C1=O`, the z-score in assay [1] was 0.0517; in assay [2], -0.837; in [3] it was -0.78; in [4], 0.0485; in [5], -0.873; in assay [6], -0.794. For the same compound, the z-score in [7] was -0.519 (inactive); in assay [8] it was -0.287; in assay [9] it was -0.542; in assay [10], -0.428 (inactive).
For the compound `CO[C@@H]1COC(=O)CCC[C@@H](C)[C@H](OC)COC(=O)CCC[C@H]1C`, the z-score is -0.378 in assay [1]; -0.465 in assay [2]; -0.125 in assay [3]; -0.197 in assay [4]; 0.239 in assay [5]; -0.075 in [6]. Also, the z-score is -0.996 (inactive) in assay [7], 0.822 in [8], -0.162 in assay [9] and 0.183 (inactive) in [10].
`COC(=O)[C@@]1(Cc2ccc(OC)cc2)[C@H]2c3cc(C(=O)N4CCCC4)n(Cc4cc(F)c(F)c(F)c4)c3C[C@H]2CN1C(=O)c1ccccc1`: the z-score is -1.19 in assay [1]; -0.0755 in assay [2]; -0.521 in [3]; -1 in assay [4]; -3.11 in assay [5]; 1.31 in assay [6]. The z-score in assay [7] is -1.6 (inactive); in assay [8], -0.87; in assay [9], -1.2; in assay [10], -1.08 (inactive).
Consider `COCCCNC(=O)[C@]1(CCC(=O)OC(C)(C)C)N=C(c2ccc(OCCCO)cc2)O[C@@H]1c1ccccc1N=[N+]=[N-]`, for which the z-score in [1] is -0.771; in assay [2], 0.463; in assay [3], -0.0574; in [4] it was -0.744; in assay [5], -0.387; in assay [6] it was 1.75. Further, the z-score is 3.61 (inactive) in [7], -0.69 in assay [8], -0.984 in assay [9] and 0.576 (inactive) in [10].
As for `CCOC(=O)[C@H](Cc1ccccc1)NC(=O)CCC1CC(OC(=O)NCCc2ccc(F)cc2)CC2(CCCC(COC(=O)NCC(c3ccccc3)c3ccccc3)O2)O1` (stereo not given in full), the z-score is 0.241 in assay [1]; -0.351 in [2]; -1.03 in assay [3]; -3.42 in assay [4]; -3.75 in assay [5]; 0.368 in assay [6]. For the same compound, the z-score in [7] was -0.88 (inactive); in assay [8], -1; in assay [9], -2.12; in assay [10], 0.919 (inactive).
As for `CCOC(=O)CCN1C(=O)[C@H]2[C@H]3[C@H](O)[C@H](O)CC(=O)[C@H]3CC[C@H]2C1=O`, the z-score was -0.439 in assay [1]; 1.43 in assay [2]; 0.0368 in assay [3]; -0.904 in assay [4]; -0.122 in assay [5]; -0.103 in assay [6]. In addition, the z-score in [7] is -0.237 (inactive); in assay [8] it was 0.0295; in assay [9] it was -1.28; in assay [10], -0.125 (inactive).
In the case of `CC(C)CON=C1C[C@@H](O)[C@@H](O)[C@@H]2[C@@H]3C(=O)N([C@@H](C)c4ccccc4)C(=O)[C@@H]3CC[C@H]12`, the z-score in assay [1] is 0.58; in assay [2], -0.297; in assay [3], -0.0223; in assay [4], 0.844; in [5], 0.933; in assay [6] it was 0.658. In addition, the z-score in assay [7] was 0.341 (inactive); in [8] it was 0.53; in assay [9] it was -1.32; in assay [10], -0.511 (inactive).
